High-throughput results (PubChem BioAssay)
Sampled rows, rich in hits. Any-hit rate of the full collection: about 2.4%.
D2 antag = HTS Assay for Allosteric Antagonists of the Human D2 Dopamine Receptor: Primary Screen for Antagonists; inhibition, % at 10 µM; 340,000 tested, 2% active; HEK293 TREx D2 cells, calcium flux, dopamine EC80; AID 485344, 2010; D(2) dopamine receptor (Homo sapiens), P14416; in the data active = inhibition above about 30%; inactive = below that, where a call was filed
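Calcium flux kinetic readout in an inducible HEK293 TREx D2 line plated overnight at 30 C. After 180 s compound exposure, an EC80 dopamine challenge follows with another 180 s kinetic read to detect antagonism.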
D2 ag-1 = Beta-Arrestin HTS for Positive Allosteric Modulators of the Human D2 Dopamine Receptor: Agonists | D(2) dopamine receptor (Homo sapiens), P14416 | DiscoveRx PathHunter D2 beta-arrestin, luminescence, 90 min; 100% = 57 uM dopamine signal | activation, % (no concentration beside the values) | 360,000 tested, 0.084% active; in the data active = activation above about 40%; inconclusive = between about 15% and that limit
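Agonist mode: compounds alone added to overnight-plated D2 PathHunter cells for 90 min at 37 C, with 57 uM final dopamine (EC100) defining full response. Beta-arrestin recruitment detected by chemiluminescent reagent, read after 1 h at ambient temperature.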
D2 ag-2 = HTS Assay for Allosteric Agonists of the Human D2 Dopamine Receptor: Primary Screen for Agonists. HEK293 T-REx D2 cells, calcium flux agonist mode. activation, % at 2 µM. 340,000 tested, 0.53% active. AID 485358, 2010;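 active = activation over 3 SD above normal in the single-dose calcium agonist read, cut at about 30% in these data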
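Tetracycline-induced HEK293 T-REx cells with force-coupled D2 receptor, plated overnight at 30 C, loaded with no-wash calcium dye. After a 10 s baseline, compound was pin-added and calcium flux read kinetically for 180 s; calcium rises flagged agonists.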
D2 PAM-1 = HTS Assay for Positive Allosteric Modulators of the Human D2 Dopamine Receptor: Primary Screen for Potentiators; 340,000 tested, 0.34% active; HEK293 T-REx D2, calcium flux, EC20 dopamine potentiation; D(2) dopamine receptor (Homo sapiens), P14416; AID 485347, 2010; potentiation, % at 10 µM;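 active = potentiation over 3 SD above the plate norm, cut at about 30% in these data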
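Using a no-wash calcium dye in inducible, force-coupled HEK293 Trex cells expressing D2, we tracked fluorescence each second for 180 s after compound, then for 180 s after EC20 dopamine to detect augmented signalling.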
D2 PAM-2 = Beta-Arrestin HTS for Positive Allosteric Modulators of the Human D2 Dopamine Receptor: Potentiators. AID 624464, 2012. DiscoveRx D2 beta-arrestin cells, luminescence, 90 min; 100% = 57 uM dopamine signal. D(2) dopamine receptor (Homo sapiens), P14416. 360,000 tested, 0.23% active. potentiation, % (concentration not given with the values); in the data active = potentiation above about 50%; inconclusive = mostly about 30% to 49%
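PathHunter D2 cells, attached overnight at 37 deg C, received compound in DMSO plus dopamine at EC20 (50 nM final) for 90 min at 37 deg C. Beta-arrestin recruitment was read as luminescence after 1 h with detection reagent at ambient temperature.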
D3 ag = qHTS of D3 Dopamine Receptor Agonist: D3 Dopamine Receptor B-arrestin Agonist Confirmatory Assay; shares compounds with D2 ag-2; DiscoveRx D3 beta-arrestin cells, luminescence, 90 min; Potency, µM (series often up to 76.9 µM), most hits filed as activators; 2,300 tested, 4% active; also: nearly all actives have a fitted effect of over 70% in size
Target sequence (P35462 whole entry, looked up): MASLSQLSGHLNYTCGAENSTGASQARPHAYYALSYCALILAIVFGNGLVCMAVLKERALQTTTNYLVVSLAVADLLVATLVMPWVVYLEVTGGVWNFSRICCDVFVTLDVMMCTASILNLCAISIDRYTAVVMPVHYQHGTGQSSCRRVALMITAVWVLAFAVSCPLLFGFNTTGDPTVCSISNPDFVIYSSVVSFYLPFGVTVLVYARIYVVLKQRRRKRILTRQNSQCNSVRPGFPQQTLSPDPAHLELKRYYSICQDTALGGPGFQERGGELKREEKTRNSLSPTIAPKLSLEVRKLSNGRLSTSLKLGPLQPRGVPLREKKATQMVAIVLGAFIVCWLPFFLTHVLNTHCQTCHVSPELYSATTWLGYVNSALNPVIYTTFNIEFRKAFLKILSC
D2 ag-3 = qHTS of D3 Dopamine Receptor Agonist: D2 Dopamine Receptor B-arrestin Agonist Counterscreen. shares compounds with D2 ag-2. DiscoveRx PathHunter D2 beta-arrestin, luminescence, 90 min; response scale: percent relative to full dopamine signal. Potency, µM (titrated, usually from 76.9 µM), most hits filed as activators. 2,300 tested, 5.9% active. AID 720507, 2013; also: nearly all actives have a fitted effect of over 70% in size
Numbers stand for hits; i = inactive; ? = inconclusive; nt = no result given; ! = not confirmed by another sample. Unless noted, calls follow the shape of the dose curve; as a rule, active = well fitted activation curve with a large enough effect; inconclusive = small, poorly fitted or top-dose-only effect; inactive = flat fitted curve, though single readings scatter.

SMILES	D2 antag	D2 ag-1	D2 ag-2	D2 PAM-1	D2 PAM-2	D3 ag	D2 ag-3
COC(=O)CCC(=O)N1CCCC(C(=O)c2cc(F)ccc2F)C1 (stereo not drawn)	i	i	i	i	i	nt	nt
O=C(CCN1CCN(c2ccccc2)CC1)N/N=C/c1ccc([N+](=O)[O-])o1	69.9	?	86.5	i	i	i	11.2µM
CC(NC(=O)c1sc2ncccc2c1-n1cccc1)c1ccccc1 (stereo not drawn)	nt	nt	i	i	nt	nt	nt
O=C(COC(=O)CCc1c[nH]c2ccccc12)NCc1ccc2c(c1)OCO2	i	i	74	i	i	i	i
CCCCN(C)CCCNC(=O)CC1Oc2ccccc2NC1=O (stereo not drawn)	62	i	85	i	i	?	?
CC(=O)Nc1ccc(S(=O)(=O)N2CCC(n3c(C(F)(F)F)nc4cccnc43)CC2)cc1	nt	nt	nt	i	nt	nt	nt
COc1ccc([C@H]2CC(=O)C=C(c3cc(F)ccc3F)C2)cc1OC	i	i	i	i	i	i	i
CCCn1c(C2CCCN2c2nc(-c3cccc(Br)c3)cs2)nc2cc(Cl)c(Cl)cc21 (stereo not drawn)	i	i	40	i	i	i	i
C=CCNCc1cc(=O)n2c(-c3ccccc3)csc2n1	i	i	47	i	i	i	i
COC(=O)c1ccc(CN2CCC(CO)(CCOc3ccccc3)CC2)cc1	nt	i	nt	i	i	nt	nt
CCNC(=S)NC1CC2CCCC(C1)N2CCc1ccccc1 (stereo not drawn)	i	i	i	i	i	nt	nt
CCOc1ccc(-c2csc(-c3c(N)c(C(=O)c4ccc5c(c4)OCO5)n4ccccc34)n2)cc1	nt	nt	i	i	nt	nt	nt
CSc1c(CC(=O)Nc2ccccc2Cl)n(Cc2ccccc2)c2ccccc12	i	i	i	i	i	nt	nt
Cn1c(=O)oc2cc(S(=O)(=O)NCCN3CCN(c4ccccc4F)CC3)ccc21	76.5	i	54.9	i	i	i	i
Cc1ccc(OCC(O)CN2CCN(c3ccccn3)CC2)c(C)c1 (stereo not drawn)	64	?	71	i	i	?	?
CCCCCCCCC(NC(=O)c1ccc(C#N)cc1)C(=O)NCCC (stereo not drawn)	i	i	i	i	i	i	i
COc1ccccc1OCC(=O)NCCS(=O)(=O)N1CCN(c2ccccc2)CC1	62.1	?	44.0	i	i	?	?
O=C(Nc1cccc([N+](=O)[O-])c1)Nc1cccc([N+](=O)[O-])c1	i	i	i	i	i	nt	nt
Cc1cc(=O)oc2cc(OCC(O)CN3CCc4ccccc4C3)ccc12 (stereo not drawn)	nt	i	nt	nt	i	i	i
CCOC(=O)c1oc2c(c1C)C(=O)CCC2	i	i	i	i	i	i	i
Cc1ccc(C)c(OCC(O)CN2CCc3ccccc3C2)c1C (stereo not drawn)	i	i	i	i	i	nt	nt
CCOC(=O)c1c(NC(=S)Nc2ccccc2)sc2c1CCN(CC)C2	i	i	i	i	i	i	i
CC(C)c1nnc(NC(=O)c2cc3cc(Br)ccc3oc2=O)s1	i	i	i	i	i	i	i
CCN(CC)C(=O)Cn1c(=O)n(Cc2ccc(C(=O)NCCc3ccc(OC)c(OC)c3)cc2)c(=O)c2ccccc21	nt	nt	i	i	nt	nt	nt
CCn1c(N2CCN(S(=O)(=O)c3ccccc3)CC2)nc2ccccc21	i	?	i	i	i	?	i
SMILES	D2 antag	D2 ag-1	D2 ag-2	D2 PAM-1	D2 PAM-2	D3 ag	D2 ag-3
Cc1ccc(C)c(NC(=O)CN2C(=O)NC(CCc3ccccc3)C2=O)c1 (stereo not drawn)	nt	i	nt	nt	i	nt	nt
Cc1cccc2c1-c1sc(C(=O)NCCc3ccc(Cl)cc3)cc1CO2	nt	nt	i	i	nt	nt	nt
CCc1ccccc1NC(=O)c1nnn(Cc2ccc(Cl)cc2)c1N	nt	nt	i	i	nt	nt	nt
Cc1nc(SCc2cccc(F)c2)[nH]c(=O)c1C#N	nt	i	nt	nt	i	i	i
CNC(C)C(=O)NC(C(=O)N1CCCC1C(=O)NNc1ccccc1)C(C)C (stereo not drawn)	i	i	i	i	i	i	i
Cc1ccc2c(c1)[C@H]1[C@H](CO2)[C@H](c2ccccc2)[C@]2(C)C(=O)N(Cc3ccc(Cl)cc3)CC(=O)N12	i	i	i	i	i	i	i
O=C(Nc1nnc(S(=O)(=O)N2CCOCC2)s1)c1ccccc1Cl	i	i	52!	i	i	i	i
Cc1ccc(C(=O)OCc2cc(=O)n3nc(-c4cccs4)sc3n2)cc1	nt	nt	i	nt	nt	nt	nt
CCOC(=O)c1c(C)[nH]c(C)c1C(=O)Cn1nnc(-c2ccccc2C)n1	i	i	i	i	i	i	i
Cc1ccc(CCNC(=O)CCCn2c(=O)c3ccccc3n(CC(=O)Nc3cc(Cl)ccc3C)c2=O)cc1	nt	nt	i	i	nt	nt	nt
CCOC(=O)C1CCN(CC(=O)Nc2c(C(=O)OC)[nH]c3cccc(C)c23)CC1	i	i	i	i	i	i	i
CCCC(=O)N1CCN(c2nc3ccc(F)cc3s2)CC1	nt	nt	nt	i	nt	nt	nt
COc1cc(C2N(Cc3ccccc3)CCN2Cc2ccccc2)ccc1OC(C)=O	i	i	i	i	i	i	i
Cc1cccc(C)c1OCC(O)CN1CCN(c2ccccn2)CC1 (stereo not drawn)	78	?	77	i	?	0.2µM	5µM
c1ccc(CN2CCN(c3ncccn3)CC2)cc1	83.6	55.5	86.3	i	?	?	2.51µM
Cc1coc2cc3oc(=O)c(CCC(=O)N4CCCCC4)c(C)c3cc12	nt	nt	i	i	nt	nt	nt
